High-throughput results from PubChem.
Tau fibril FP: inhibitors of human tau fibril formation; Potency, µM (titrated, usually from 57.7 µM), without a hit: top-dose activity, negative = inhibition, usual class: inhibitors; K18 P301L tau heparin fibrillization, Alexa594 FP, 6 h; 280,000 compounds, 0.39% hits; P10636; also: nearly all actives have a fitted effect of over 55% in size
Target sequence (P10636 561-689 P618L limits assumed): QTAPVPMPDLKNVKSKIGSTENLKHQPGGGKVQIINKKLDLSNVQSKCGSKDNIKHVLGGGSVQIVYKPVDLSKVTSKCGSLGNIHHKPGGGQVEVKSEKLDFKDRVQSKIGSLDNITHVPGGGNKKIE
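Human tau K18 […] P301L fragment, 15 uM unlabeled plus 0.24 uM Alexa 594-labeled tau (final), with compound and 20 uM heparin in 100 mM sodium acetate pH 7; 6 hr at 37 C, then Alexa 594 FP read.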
Tau fluor counter: counter-screen for tau fibril formation inhibitors; tau K18 P301L Alexa594 fluorescence, heparin fibrillization; Potency, µM (top dose mostly 57.7 µM), without a hit: at the highest dose activity change, negative = decrease; 280,000 compounds, 0.93% hits; AID 1463; also: nearly all actives have a fitted effect of over 55% in size
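Human tau K18 P301L (15 uM unlabeled, 0.24 uM Alexa 594-labeled) in 100 mM sodium acetate pH 7 with 20 uM heparin, 6 hr at 37 C. ThT 30 uM added, 1 hr ambient; Alexa 594 FP and total fluorescence read at 555/632 nm.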
RORg inh: inhibitors of mouse ROR gamma transcriptional activity; P51450; Drosophila S2 Gal4-RORgamma UAS-luciferase reporter, 20 h; Potency, µM (series often up to 53.6 µM), inactives show at the highest dose activity change, negative = inhibition, hits mostly inhibitors; 310,000 compounds, 5.4% hits; AID 2551; also: nearly all actives have a fitted effect of over 60% in size
Target sequence (P51450 whole entry, looked up, the tested form may be a part): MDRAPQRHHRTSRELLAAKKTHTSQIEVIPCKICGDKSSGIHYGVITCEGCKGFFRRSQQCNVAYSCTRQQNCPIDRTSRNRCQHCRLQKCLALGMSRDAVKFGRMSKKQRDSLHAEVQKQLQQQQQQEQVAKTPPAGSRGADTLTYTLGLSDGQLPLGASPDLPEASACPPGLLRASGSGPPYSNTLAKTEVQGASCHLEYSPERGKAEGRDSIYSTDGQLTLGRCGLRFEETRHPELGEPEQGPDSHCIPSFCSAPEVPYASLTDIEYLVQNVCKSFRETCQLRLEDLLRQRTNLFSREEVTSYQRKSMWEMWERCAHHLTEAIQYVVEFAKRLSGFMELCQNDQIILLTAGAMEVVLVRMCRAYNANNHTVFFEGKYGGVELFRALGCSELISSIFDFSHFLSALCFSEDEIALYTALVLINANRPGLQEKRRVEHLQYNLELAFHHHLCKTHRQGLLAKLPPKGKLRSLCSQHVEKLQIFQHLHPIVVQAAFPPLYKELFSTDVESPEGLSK
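Read-out: Photinus luciferase luminescence; inhibitors lower reporter signal. Insect Schneider cells with Gal4-ROR gamma fusion under metallothionein promoter, UAS reporter; 700 uM final copper sulfate induction, 20 hr, ambient temperature.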
VP16 counter: Gal4-VP16 reporter inhibition counter-screen; Drosophila S2 Gal4-VP16 UAS-luciferase, luminescence, 20 h; Potency, µM (doses to about 53.6 µM), for the others: at the top dose activity, negative = inhibition, usual class: inhibitors; 310,000 compounds, 3.5% hits; AID 2546;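 also: Gal4-VP16 expression switched on by copper sulfate through the metallothionein promoter; nearly all actives have a fitted effect of over 50% in size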
Tau fibril ThT: tau fibrillization inhibition (ThT binding); P10636; recombinant tau K18 P301L, heparin-induced fibrillization, ThT fluorescence; Potency, µM (top dose mostly 57.4 µM), without a hit: at the highest dose activity, negative = inhibition, actives largely listed as inhibitors; 270,000 compounds, 2.1% hits; AID 1460; also: nearly all actives have a fitted effect of over 55% in size
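Fibril formation assay: tau K18 P301L at 15 uM with trace Alexa 594 label, heparin inducer 20 uM, pH 7 sodium acetate buffer, 37 C for 6 hr; endpoint ThT signal.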
An asterisk follows results filed as active; [ ] = dose if it differs, or a comment. This is a sample that favours compounds with a hit; in the whole collection about 7.3% have one here. Calls follow the shape of the dose curve; as a rule, active = well fitted curve in the direction sought with a large enough effect; inconclusive = small, poorly fitted or top-dose-only effect, or another doubt; inactive = no such curve, though single readings can be large; an effect the other way counts as inactive or inconclusive. % is scaled to controls: 0 for no effect and ±100 for the full control effect; potency is read from the fitted curve at half-maximal effect.

For Cc1cc(C)cc(NC(=S)NCC2CCCO2)c1 (centres undefined) the results were Tau fibril FP -8.9%, Tau fluor counter -11.5%, RORg inh 11.2µM*, VP16 counter 35.5µM* and Tau fibril ThT -11.1%.
For Cc1ccc2c(Cl)c(C)c(N3CCCC3)nc2n1 the results were Tau fibril FP 10.1%, Tau fluor counter 9.0%, RORg inh 2.82µM*, VP16 counter 11.2µM* and Tau fibril ThT -0.1%.
`C/C(=C\C(=O)c1ccccc1)NNC(=O)c1ccc(Cl)cc1` gave RORg inh 7.08µM* and VP16 counter 4.47µM*.
For COc1cc(-c2ccno2)ccc1S(=O)(=O)N1CCN(c2ccccc2)CC1 the results were Tau fibril FP -0.7%, Tau fluor counter inconclusive and Tau fibril ThT -15.8%.
Screening COc1ccc(NC(=O)Nc2nc3ccccc3s2)cc1 returned Tau fibril FP inconclusive, Tau fluor counter 8.91µM*[quencher], RORg inh inconclusive, VP16 counter -20.5% and Tau fibril ThT inconclusive.
For CC1(C)Nc2ccc(O)cc2-c2c1ssc2=S the results were Tau fibril FP inconclusive, Tau fluor counter inconclusive, RORg inh 8.91µM*, VP16 counter inconclusive and Tau fibril ThT 11.2µM*.
Clc1ccc(SCc2cn3ccccc3n2)cc1 was read as Tau fibril FP -0.2%, Tau fluor counter -7.2%, RORg inh 8.91µM*, VP16 counter -12.3% and Tau fibril ThT inconclusive.
`CCCCC/C=C\C\C=C/C=C/C=C/[C@@H](O)[C@@H](O)CCCC(=O)O` gave Tau fibril FP -1.6%, Tau fluor counter -5.5%, RORg inh -35.7%, VP16 counter 3.3% and Tau fibril ThT -1.3%.
`CCOC(=O)c1sc(NC(=O)c2cc3ccccc3o2)nc1C` gave Tau fibril FP -5.5%, Tau fluor counter -13.7%, RORg inh 3.98µM*, VP16 counter inconclusive and Tau fibril ThT inconclusive.
`Oc1cc(O)c2c(c1)O[C@H](c1ccc(O)c(O)c1)[C@@H](O)C2` gave Tau fibril FP -8.4%, Tau fluor counter inconclusive, RORg inh 5.5%, VP16 counter 3.2% and Tau fibril ThT -7.8%.
`CCc1ccc(CNC(=O)c2ccc3nc(C4CCCCC4)oc3c2)nc1` gave RORg inh 6.31µM* and VP16 counter 11.2µM*.
`COc1cc(NC(=S)NCCc2c[nH]c3ccccc23)c(OC)cc1Cl` gave Tau fibril FP 10.7%, Tau fluor counter 8.3%, RORg inh 7.08µM*, VP16 counter 3.55µM* and Tau fibril ThT 9.8%.
Screening O=C(CNC(=O)c1cccc(Br)c1)N/N=C/c1cc(Br)cc(Br)c1O returned Tau fibril FP 0.0%, Tau fluor counter inconclusive, RORg inh 2.51µM*, VP16 counter 12.6µM* and Tau fibril ThT inconclusive.
Screening O=C(Nc1ccc(N2CCOCC2)cc1)c1cnsn1 returned Tau fibril FP 8.4%, Tau fluor counter -3.8%, RORg inh 2µM*, VP16 counter 1.78µM* and Tau fibril ThT inconclusive.
Screening CC(=O)c1sc(NC(=O)CCS(=O)(=O)c2ccccc2)nc1C returned RORg inh 12.6µM* and VP16 counter inconclusive.
`CN1/C(=C\C(=O)COC(=O)c2ccco2)C(C)(C)c2ccccc21` gave Tau fibril FP 7.5%, Tau fluor counter -2.3%, RORg inh 21.8%, VP16 counter -0.1% and Tau fibril ThT -9.1%.
Cc1nc2cnc(N(C)C)nc2n(-c2ccccc2)c1=O was read as RORg inh -19.4% and VP16 counter -6.9%.
For CCn1c(C)nc2cc(C(=O)N3N=C(CCOC)CC3(O)C(F)(F)F)ccc21 (centres undefined) the results were Tau fibril FP 3.8%, Tau fluor counter 16.8%, RORg inh inconclusive and VP16 counter 35.5µM*.
For CC(=O)c1ccc(NC(=O)C(C)Sc2n[nH]c(-c3cccnc3)n2)cc1 (centres undefined) the results were RORg inh 11.3% and VP16 counter 0.6%.
Cc1ccc(OCCNC(=O)c2ccccc2F)cc1 was read as RORg inh 26.8% and VP16 counter inconclusive.
O=C(Nc1nccs1)c1ccc(COc2ccc(F)cc2)o1 was read as Tau fibril FP -3.7%, Tau fluor counter -9.5%, RORg inh inconclusive, VP16 counter inconclusive and Tau fibril ThT -10.0%.
COc1ccc(C(=O)Nc2ccc(N3CCCC3)cc2)cc1 was read as Tau fibril FP 6.6%, Tau fluor counter 15.8µM*[quencher], RORg inh inconclusive, VP16 counter 7.1% and Tau fibril ThT 7.94µM*.
S=C(NCc1cccs1)Nc1ccccc1 was read as Tau fibril FP -2.8%, Tau fluor counter 5.7%, RORg inh 10µM*, VP16 counter inconclusive and Tau fibril ThT 5.4%.
Screening COCCNC(=S)NC(=O)CC12CC3CC(CC(C3)C1)C2 returned Tau fibril FP -6.5%, Tau fluor counter -20.8%, RORg inh 2.51µM*, VP16 counter inconclusive and Tau fibril ThT -16.9%.
Cc1nc(-n2nc(C)c(Cc3ccccc3Cl)c2C)sc1C(=O)N1CCCCC1C (centres undefined) was read as Tau fibril FP 15.3%, Tau fluor counter 3.0% and Tau fibril ThT -10.1%.
`Cc1nn(C)c(C)c1CCNC(=O)Nc1cccc(Cl)c1C` gave Tau fibril FP 2.6%, Tau fluor counter 4.2% and Tau fibril ThT -0.4%.
For c1ccc2c(c1)CCN(c1nc3cc4c(cc3s1)OCO4)C2 the results were Tau fibril FP 13.9%, Tau fluor counter -16.8%, RORg inh 4.3%, VP16 counter -7.7% and Tau fibril ThT inconclusive.
Screening CC(C)(C)c1ccc(OC(=O)Nc2ccc(O)c(C(=O)O)c2)cc1 returned Tau fibril FP -1.7%, Tau fluor counter inconclusive, RORg inh inconclusive, VP16 counter 1.26µM* and Tau fibril ThT inconclusive.
For C=C(C)CNC(=S)N/N=C/c1ccc(N2CCOCC2)cc1 the results were Tau fibril FP 7.1%, Tau fluor counter -7.3%, RORg inh 2µM*, VP16 counter 5.01µM* and Tau fibril ThT -15.6%.
O=c1cc(-c2ccc(O)cc2)oc2cc(O[C@@H]3O[C@H](CO)[C@H](O)[C@H](O)[C@H]3O)cc(O)c12 was read as RORg inh 1.2% and VP16 counter -17.1%.
`Clc1cccc(-n2ncc3c(Nc4ccc5c(c4)OCCO5)ncnc32)c1` gave Tau fibril FP inconclusive, Tau fluor counter 6.31µM*[quencher] and Tau fibril ThT inconclusive.
Screening O=[N+]([O-])c1ccc(/C=N/n2cn[nH]c2=S)cc1 returned Tau fibril FP -11.5%, Tau fluor counter -12.7%, RORg inh 12.6µM*, VP16 counter inconclusive and Tau fibril ThT inconclusive.
